PubChem BioAssay (Tox21)
Results filed as inconclusive are left out. The source made the active and inactive calls. Unless noted, calls come from the whole dose curve.

Experiments:
[1] = Nuclear factor erythroid 2-related factor 2/antioxidant responsive element (Nrf2/ARE) small molecule agonists: qHTS cell viability counter screen in human keratinocytes (AID 1919968; active = well fitted curve in the direction sought with a large enough effect in the repeat runs; an effect the other way counts as inactive or inconclusive; note: nearly all actives have a fitted effect of over 55% in size)
Procedure, shortened: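 KeratinoSens HaCaT cells, 1,500/well, preincubated 5 h, then exposed to compounds in DMSO for 23 h at 37 C/5% CO2. Viability read as CellTiter-Fluor fluorescence after 1 h, in the same wells as the ARE-luciferase read.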

[2] = Nuclear factor erythroid 2-related factor 2/antioxidant responsive element (Nrf2/ARE) small molecule agonists: luciferase reporter gene qHTS assay in human keratinocytes (AID 1919969); note: nearly all actives have a fitted effect of over 35% in size
[3] = molecular target: Gonadotropin-releasing hormone receptor (Homo sapiens) (UniProt P30968); experiment: Human gonadotropin-releasing hormone receptor (GnRHR) small molecule agonists, calcium flux assay in GnRHR-HEK293 cells (AID 1920063); note: nearly all actives have a fitted effect of over 35% in size
Procedure, shortened: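 HEK293 cells stably expressing human GnRHR were dye-loaded for 1 h at 37 C. Compound was added in agonist mode and fluorescence (Ex/Em 480/540) recorded kinetically for 3 min. Fifteen concentrations, triplicates.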

[4] = molecular target: KiSS-1 receptor (Homo sapiens) (UniProt Q969F8); experiment: Human kisspeptin (KISS1R) small molecule agonists, calcium flux assay in KISS1R-HEK293 cells (AID 1920064; active = well fitted curve in the direction sought with a large enough effect in the repeat runs; an effect the other way counts as inactive or inconclusive)
Procedure, shortened: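 HEK293 cells stably expressing human KISS1R were loaded with calcium dye for 1 h at 37 C, then given compound; fluorescence (Ex/Em 480/540) was read kinetically for 3 min. Fifteen concentrations, triplicate.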

[5] = G protein-coupled receptor (GPCR) small molecule agonists, calcium flux assay: HEK293 wild type cell line counter screen (AID 1920065)
Procedure, shortened: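 Wild-type HEK293 cells plated 18 h, loaded with calcium dye 1 h at 37 C, then compounds added in agonist mode (ATP as positive control). Kinetic fluorescence Ex/Em 480/540 recorded 3 min at 1 sec intervals; 15 concentrations, triplicate.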

[6] = p53 small molecule agonists, cell-based qHTS assay with rat liver microsomes (AID 1963578)
Procedure, shortened: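 Each plate received p53RE-bla cells, then compound, then rat liver microsomes and NADPH (both 0.5 mg/mL final). Plates were held 16 h at 37 C, and beta-lactamase activity was detected with LiveBLAzer over 2 h.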

[7] = p53 small molecule agonists, cell-based qHTS assay with human liver microsomes: qHTS cell viability counter screen (AID 1963579); note: nearly all actives have a fitted effect of over 45% in size
Procedure, shortened: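 Tox21 library compounds, delivered from DMSO stocks, were tested on p53RE-bla cells together with 0.5 mg/mL human liver microsomes and 0.5 mg/mL NADPH (final) over 16 h at 37 C; CellTiter-Glo luminescence served as the cytotoxicity measure.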

[8] = p53 small molecule agonists, cell-based qHTS assay with rat liver microsomes: qHTS cell viability counter screen (AID 1963580); note: nearly all actives have a fitted effect of over 45% in size
Procedure, shortened: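 Intracellular ATP, by CellTiter-Glo luminescence, defines viability. HCT-116 p53RE-bla cells, 4,000 per well, were compound-treated in the presence of rat liver microsomes and NADPH for 16 h at 37 C.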

[9] = p53 small molecule agonists, cell-based qHTS assay: qHTS cell viability counter screen (AID 1963581); note: nearly all actives have a fitted effect of over 45% in size
Procedure, shortened: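 p53RE-bla HCT-116 cells, compounds added 5 h after plating and incubated 16 h at 37 C. Cytotoxicity measured in the same wells as intracellular ATP by CellTiter-Glo luminescence after 30 min at room temperature.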

[10] = p53 small molecule agonists, cell-based qHTS assay (AID 1963582; active = well fitted activation curve with a large enough effect in the signal ratio in the repeat runs, not every such curve was filed as active; the % refers to the signal ratio)
Procedure, shortened: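 p53RE-bla reporter cells, compounds added in DMSO after 5 h plating, incubated 16 h at 37 C. Beta-lactamase read via 2 h room-temperature LiveBLAzer B/G FRET substrate, fluorescence intensity.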

[11] = molecular target: 5-hydroxytryptamine receptor 2A (Homo sapiens) (UniProt P28223); experiment: 5-hydroxytryptamine receptor 2A (HTR2A) small molecule antagonists, cell-based qHTS assay (AID 1963586); note: nearly all actives have a fitted effect of over 45% in size
Procedure, shortened: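 Antagonist-mode intracellular calcium assay: DOI (4 nM) added after 5 min compound pre-incubation at room temperature to dye-loaded HTR2A-CHO cells. Fluorescence followed for 3 min, sampled every second.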

[12] = molecular target: 5-hydroxytryptamine receptor 2A (Homo sapiens) (UniProt P28223); experiment: 5-hydroxytryptamine receptor 2A (HTR2A) small molecule agonists, cell-based qHTS assay (AID 1963587); note: nearly all actives have a fitted effect of over 30% in size
Procedure, shortened: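 Kinetic calcium-flux fluorescence (2 min, 1 sec intervals) after compound addition in agonist mode. HTR2A-CHO cells were cultured 18 h, then dye-loaded 1 h at 37 C.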

[13] = molecular target: Muscarinic acetylcholine receptor M1 (Homo sapiens) (UniProt P11229); experiment: Cholinergic receptor muscarinic 1 (CHRM1) small molecule antagonists, cell-based qHTS assay (AID 1963588); note: nearly all actives have a fitted effect of over 40% in size
Procedure, shortened: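 CHRM1-CHO calcium-flux assay, antagonist mode. Cells were seeded 18 h, dye-loaded 1 h at 37 C and given compound for 5 min at RT, then acetylcholine was added at 50nM. FDSS fluorescence was read 3 min; 15 concentrations, three runs.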

[14] = molecular target: Muscarinic acetylcholine receptor M1 (Homo sapiens) (UniProt P11229); experiment: Cholinergic receptor muscarinic 1 (CHRM1) small molecule agonists, cell-based qHTS assay (AID 1963589); note: nearly all actives have a fitted effect of over 35% in size
Procedure, shortened: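 CHO cells stably expressing human CHRM1 were loaded with calcium dye for 1 h at 37 C, then compound was added in agonist mode. Intracellular calcium fluorescence was followed kinetically at 1 s intervals. Fifteen concentrations were tested in three independent runs.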

[15] = cAMP Responsive Elements (CRE) small molecule agonists, cell-based qHTS assay (AID 1963590)
Procedure, shortened: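 CRE-bla HEK 293T cells, 2,000/well in DMEM with 10% dialyzed FBS and 25 mM HEPES, pre-incubated 18 h at 37 C, then exposed to compound 3 h at 37 C. Beta-lactamase reporter read with LiveBLAzer B/G FRET substrate after 2 h at room temperature.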

[16] = molecular target: Beta-2 adrenergic receptor (Homo sapiens) (UniProt P07550); experiment: Adrenergic beta2 receptor (ADRB2) small molecule antagonists, cell-based qHTS assay (AID 1963592); note: series mostly up to about 92 µM; nearly all actives have a fitted effect of over 50% in size
Procedure, shortened: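 Cells (CHO, stable ADRB2 overexpression) incubated 18-20hr at 37C; compounds added from DMSO; agonist mix (1nM isoproterenol, 100uM IBMX, 25uM Ro-20-1724) added; 0.5hr RT; d2-cAMP and anti-cAMP-cryptate added; 1hr RT; 665/615 nm read.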

[17] = molecular target: Beta-2 adrenergic receptor (Homo sapiens) (UniProt P07550); experiment: Adrenergic beta2 receptor (ADRB2) small molecule agonists, cell-based qHTS assay (AID 1963593);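 note: CHO cells stably overexpressing human ADRB2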
Procedure, shortened: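 CHO cells stably over-expressing ADRB2 were plated overnight at 37C, then dosed with compounds plus a stimulation mix containing 100uM IBMX and 25uM Ro-20-1724 for 0.5hr at room temperature. cAMP was measured by HTRF competition, 1hr.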

[18] = molecular target: D(2) dopamine receptor (Homo sapiens) (UniProt P14416); experiment: Dopamine D2 receptor (DRD2) small molecule agonists, cell-based qHTS assay (AID 1963594); note: nearly all actives have a fitted effect of over 35% in size
Procedure, shortened: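 cAMP accumulation in DRD2-HEK293 cells measured by HTRF after 1 h detection; compounds added 10 min before NKH477 (200nM […]) forskolin-analogue stimulation, 30 min at room temperature, with Ro20-1724 present at 0.1 mM final.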

[19] = molecular target: D(2) dopamine receptor (Homo sapiens) (UniProt P14416); experiment: Dopamine D2 receptor (DRD2) small molecule antagonists, cell-based qHTS assay (AID 1963595; active = well fitted inhibition curve with a large enough effect in the signal ratio in the repeat runs, with a control signal flat; the % refers to the signal ratio)
Procedure, shortened: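 HEK293 cells stably expressing DRD2 were preincubated with 0.1 mM Ro20-1724, then with compound for 10 min at room temperature. Cells were stimulated with 200 nM NKH477 plus 12 nM quinpirole for 30 min, and cAMP was read by HTRF.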

[20] = cAMP Responsive Elements (CRE) small molecule antagonists, cell-based qHTS assay (AID 1963591; active = well fitted inhibition curve with a large enough effect in the signal ratio in the repeat runs, not every such curve was filed as active; the % refers to the signal ratio)
Procedure, shortened: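 CRE-bla HEK293T cells plated 18 h, then given compound plus NKH477 at 0.25 uM final for 3 h at 37C. Beta-lactamase reporter read with LiveBLAzer B/G FRET substrate after 2 h at room temperature.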

Measured: Potency

Sequence of Beta-2 adrenergic receptor (Homo sapiens) (P07550 whole entry, looked up): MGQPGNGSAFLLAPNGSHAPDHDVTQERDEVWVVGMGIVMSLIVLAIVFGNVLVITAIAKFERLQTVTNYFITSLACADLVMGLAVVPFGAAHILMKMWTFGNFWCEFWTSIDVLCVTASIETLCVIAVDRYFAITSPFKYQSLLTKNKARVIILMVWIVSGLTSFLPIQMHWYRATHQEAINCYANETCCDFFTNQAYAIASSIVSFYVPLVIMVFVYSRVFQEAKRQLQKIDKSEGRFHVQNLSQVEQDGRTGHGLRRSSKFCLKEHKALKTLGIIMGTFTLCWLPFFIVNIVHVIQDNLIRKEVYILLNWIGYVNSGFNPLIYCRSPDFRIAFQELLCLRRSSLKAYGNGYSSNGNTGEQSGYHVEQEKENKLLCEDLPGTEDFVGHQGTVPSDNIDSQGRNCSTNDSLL
Sequence of Gonadotropin-releasing hormone receptor (Homo sapiens) (P30968 whole entry, looked up): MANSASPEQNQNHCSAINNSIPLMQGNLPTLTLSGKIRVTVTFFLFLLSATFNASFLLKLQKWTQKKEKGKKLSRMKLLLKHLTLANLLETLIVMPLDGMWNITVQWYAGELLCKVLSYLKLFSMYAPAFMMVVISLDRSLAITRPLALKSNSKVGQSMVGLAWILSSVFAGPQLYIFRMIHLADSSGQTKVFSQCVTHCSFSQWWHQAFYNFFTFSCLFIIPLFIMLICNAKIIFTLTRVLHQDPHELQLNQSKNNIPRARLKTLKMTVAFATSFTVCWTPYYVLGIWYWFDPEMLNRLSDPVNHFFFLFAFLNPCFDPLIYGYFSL
Sequence of 5-hydroxytryptamine receptor 2A (Homo sapiens) (P28223 whole entry, looked up): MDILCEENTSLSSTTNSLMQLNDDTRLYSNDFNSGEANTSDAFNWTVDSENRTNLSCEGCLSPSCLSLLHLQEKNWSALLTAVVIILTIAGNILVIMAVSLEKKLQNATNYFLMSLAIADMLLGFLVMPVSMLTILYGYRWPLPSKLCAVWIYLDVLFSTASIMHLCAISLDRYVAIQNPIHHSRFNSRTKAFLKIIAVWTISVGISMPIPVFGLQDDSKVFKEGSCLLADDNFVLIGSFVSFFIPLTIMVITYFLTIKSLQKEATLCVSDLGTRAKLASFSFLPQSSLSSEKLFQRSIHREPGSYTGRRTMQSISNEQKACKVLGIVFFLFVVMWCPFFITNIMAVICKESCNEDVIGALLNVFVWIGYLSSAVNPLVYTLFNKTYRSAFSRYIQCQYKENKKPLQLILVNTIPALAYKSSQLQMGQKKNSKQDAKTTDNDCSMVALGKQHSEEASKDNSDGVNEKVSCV
Sequence of D(2) dopamine receptor (Homo sapiens) (P14416 whole entry, looked up): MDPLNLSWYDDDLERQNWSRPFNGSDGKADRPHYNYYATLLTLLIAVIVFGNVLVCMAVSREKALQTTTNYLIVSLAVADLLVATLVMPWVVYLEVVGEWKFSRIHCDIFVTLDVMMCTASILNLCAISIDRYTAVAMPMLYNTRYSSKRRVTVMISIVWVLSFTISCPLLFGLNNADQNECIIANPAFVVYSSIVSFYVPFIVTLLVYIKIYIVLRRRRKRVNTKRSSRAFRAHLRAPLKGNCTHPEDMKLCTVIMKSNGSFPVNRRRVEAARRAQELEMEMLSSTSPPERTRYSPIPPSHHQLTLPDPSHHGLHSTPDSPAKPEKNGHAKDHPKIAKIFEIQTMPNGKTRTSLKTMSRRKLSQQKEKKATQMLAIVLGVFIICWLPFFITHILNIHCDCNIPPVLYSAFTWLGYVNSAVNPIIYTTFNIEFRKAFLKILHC
Sequence of Muscarinic acetylcholine receptor M1 (Homo sapiens) (P11229 whole entry, looked up): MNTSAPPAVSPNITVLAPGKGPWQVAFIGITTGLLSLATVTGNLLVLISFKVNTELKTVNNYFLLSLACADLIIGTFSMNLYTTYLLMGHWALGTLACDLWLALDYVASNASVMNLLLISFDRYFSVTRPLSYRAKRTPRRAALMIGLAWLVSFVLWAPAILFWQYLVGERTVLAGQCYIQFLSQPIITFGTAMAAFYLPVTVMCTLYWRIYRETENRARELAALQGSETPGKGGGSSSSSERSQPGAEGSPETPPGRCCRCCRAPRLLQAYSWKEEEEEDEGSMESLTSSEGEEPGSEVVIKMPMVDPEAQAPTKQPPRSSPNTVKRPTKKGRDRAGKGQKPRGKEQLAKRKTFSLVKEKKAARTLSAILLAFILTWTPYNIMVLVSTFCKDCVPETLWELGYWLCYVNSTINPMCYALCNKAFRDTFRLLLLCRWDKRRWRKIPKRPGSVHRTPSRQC
Sequence of KiSS-1 receptor (Homo sapiens) (Q969F8 whole entry, looked up): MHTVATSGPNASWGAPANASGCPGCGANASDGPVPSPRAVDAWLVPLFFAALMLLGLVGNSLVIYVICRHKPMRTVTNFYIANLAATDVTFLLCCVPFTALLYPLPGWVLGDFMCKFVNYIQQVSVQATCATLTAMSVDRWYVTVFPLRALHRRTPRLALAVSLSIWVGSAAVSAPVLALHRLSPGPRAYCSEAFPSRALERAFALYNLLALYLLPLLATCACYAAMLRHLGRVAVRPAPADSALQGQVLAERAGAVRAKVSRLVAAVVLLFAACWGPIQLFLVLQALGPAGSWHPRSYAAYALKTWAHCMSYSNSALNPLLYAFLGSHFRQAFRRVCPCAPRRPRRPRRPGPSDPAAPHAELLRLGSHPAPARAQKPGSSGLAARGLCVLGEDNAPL

CCOP(=O)(OCC)OCC
not listed: [20]
inactive: all other assays above

O=C(O)COc1ccccc1
not listed: [11] | [17]
inactive: all other assays above

CNC(=O)N(C)c1nnc(C(C)(C)C)s1
not listed: [17]
inactive: all other assays above

N#Cc1cc(Br)c(O)c(Br)c1
not listed: [10] | [13] | [15]
inactive: all other assays above

C[C@H]1C(=O)O[C@@H]2CCN3CC=C(COC(=O)[C@](C)(O)[C@]1(C)O)[C@H]23
not listed: [13] | [14] | [19]
inactive: all other assays above

CCC1(c2ccccc2)CCC(=O)NC1=O (stereo not given)
not listed: [16] | [17]
inactive: all other assays above

CN(C)CCC#N
not listed: [8] | [10] | [17]
inactive: all other assays above
